Screening results as filed in PubChem.
This is a sample that favours compounds with a hit; in the whole collection about 3.6% have one here.
TRHR PAM: allosterically enhances the human TRH receptor; enhancement, % at 2 µM; AID 493056; TRHR cells, fluo-8 calcium fluorescence, EC20 TRH enhancement; 360,000 compounds, 0.66% hits; P34981; in the data active means enhancement above about 30%
Target sequence (P34981 whole entry, looked up): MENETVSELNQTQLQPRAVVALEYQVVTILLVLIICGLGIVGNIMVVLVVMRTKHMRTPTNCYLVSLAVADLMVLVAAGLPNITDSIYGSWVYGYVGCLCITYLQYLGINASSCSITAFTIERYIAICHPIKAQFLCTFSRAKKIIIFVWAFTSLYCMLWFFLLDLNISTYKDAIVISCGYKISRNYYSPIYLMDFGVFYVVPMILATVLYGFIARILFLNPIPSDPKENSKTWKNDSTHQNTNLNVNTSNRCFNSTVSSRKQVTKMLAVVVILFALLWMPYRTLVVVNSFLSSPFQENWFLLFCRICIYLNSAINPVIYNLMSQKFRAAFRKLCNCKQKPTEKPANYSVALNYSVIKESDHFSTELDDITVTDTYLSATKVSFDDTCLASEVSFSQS
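TRHR-expressing cells loaded with fluo-8 calcium dye were read kinetically (ex 480/em 530) during compound addition, then stimulated with an EC20 of TRH (10 nM final). Enhancement of the Gq-mediated intracellular calcium response was scored.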
D1 ag: agonists of human D1 dopamine receptor. AID 504660. 360,000 compounds, 1% hits. activation, % at 2 µM. P21728. HEK293 T-REx D1 cells, calcium flux, agonist mode
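Agonism was scored from calcium flux recorded over 180 s (1 read/s) after pintool compound addition, following a 10-cycle baseline. Cells were inducible force-coupled HEK293 TREx D1, plated overnight at 30 C and loaded with no-wash calcium dye.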
D1 potentiator: enhances dopamine response at the human D1 receptor. potentiation, % at 10 µM. AID 504651. HEK293 TREx D1 cells, calcium flux, dopamine EC20 potentiation. 360,000 compounds, 0.036% hits. P21728; in the data active means potentiation above about 30%
D1 antagonist: antagonists of human D1 dopamine receptor; AID 504652; HEK293 TREx D1 cells, calcium flux, dopamine EC80; hits give low values; 360,000 compounds, 3.2% hits; activity change, negative = inhibition, % at 10 µM; in the data active means activity change below about -30%
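Cells carrying a force-coupled, tetracycline-inducible human D1 receptor report calcium flux. Each well gets a 10 s baseline, compound with 180 s monitoring, then an EC80 dopamine stimulus with a second 180 s kinetic read.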
LDHA inh: inhibitors of human lactate dehydrogenase A; activity change, % (values are at about 110 or 230 µM); 480,000 compounds, 0.15% hits; P00338; purified LDHA, NADH/diaphorase-resazurin fluorescence; hits give low values; AID 1347041; in the data active means activity change below about -30%
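Human LDH5 at 2 nM final in Tris HCl pH 7.4 with 0.06 mM NADH and 0.2 mM pyruvate, reacted 5 minutes at room temperature. Remaining NADH coupled via diaphorase/resazurin; resorufin fluorescence read at 0 and 20 minutes, normalized to enzyme-free and DMSO wells.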
TRHR ag: activates the human TRH receptor; AID 493084; P34981; TRHR cells, calcium flux fluo-8, FDSS agonist mode; activation, % at 2 µM; 360,000 compounds, 0.18% hits
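Steps: seed TRHR cells overnight; add fluo-8 no-wash Ca dye, RT 30 min–1.5 h; record 10 s baseline; pin-transfer compounds; monitor fluorescence 1 cycle/s for the agonist window. Calcium increases flag candidate agonists.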
Hits are given with their value; – = inactive; · = no result shown; ! = not active in a repeat. Unless noted, no stated cut-off is given here; in the data, active means activation above about 30%; inactive means the rest.

SMILES | TRHR PAM | D1 ag | D1 potentiator | D1 antagonist | LDHA inh | TRHR ag
CCOc1cc(C2C=C(C(=O)O)Nc3ncnn32)ccc1OC(C)C (stereo unspecified) | · | · | · | · | – | ·
CCOC(=O)Cc1csc(SCC(=O)NC2CCCCC2)n1 | – | – | – | – | – | –
N#Cc1c([N+](=O)[O-])cc([N+](=O)[O-])cc1S(=O)(=O)Cc1ccccc1 | – | – | – | -34.5 | – | –
CCc1ccc(-c2nc3cc(NC(=O)c4cccc(OC)c4)ccc3o2)cc1 | · | · | · | · | – | ·
CCCC(C)(C)NC(=O)CCc1ccc(OC)c(OC)c1OC | · | · | · | · | – | ·
Cc1cc(N2CCOCC2)nc(NCc2ccccc2)n1 | – | 45.1 | – | -63.4 | – | –
Cn1c(=O)oc2cc(S(=O)(=O)NC3CCCc4ccccc43)ccc21 (stereo unspecified) | – | – | · | -36 | – | –
CCCCN1C(=O)N(C)C2NC(=O)NC21 (stereo unspecified) | – | – | – | – | – | –
CCOc1ccc(N=C2NC(=O)C(CC(=O)Nc3ccccc3)S2)cc1 (stereo unspecified) | – | – | – | – | – | –
CC(C)n1cc(CN2CCC(C(=O)Nc3ccc(Oc4ccccc4F)cc3)CC2)cn1 | – | 105 | – | -62 | – | –
Cc1[nH]cnc1C(=O)O | · | · | · | · | – | ·
O=C(O)c1ccc(COc2ccccc2/C=C2\NC(=O)N(Cc3ccc(F)cc3)C2=O)cc1 | – | – | – | -33 | – | –
CC1=C(C(=O)Nc2ccc(C)cc2)C(c2ccc(Br)cc2)NC(=S)N1 (stereo unspecified) | · | · | · | · | – | ·
Cc1ccc(NC(=O)c2nc[nH]c2C(=O)N[C@@H](C)c2ccccc2)cc1 | – | – | – | – | – | –
CCSc1nnc2ccc(-c3ccc(C)cc3)nn12 | – | 59 | – | – | – | –
Cc1ccc(CNC(=S)Nc2ccc(C)c([N+](=O)[O-])c2)cc1 | – | 38 | – | -31 | – | –
CCCc1noc(CSc2nnnn2-c2cc(C)ccc2OC)n1 | · | · | · | · | – | ·
Fc1ccc(-n2cc(CNCCc3ccncc3)c(-c3ccccc3Cl)n2)cc1 | – | – | – | -31.8 | – | –
CN(C)S(=O)(=O)Oc1ccc(C(=O)Nc2cccc(Cl)c2)cc1 | – | – | – | -46.5 | – | –
CC(=O)N1CCc2cc(S(=O)(=O)NC(Cc3ccccc3)C(=O)Nc3cccc(C)c3)ccc21 (stereo unspecified) | – | – | – | -38 | – | –
CC(C)C(=O)NC(c1ccc([N+](=O)[O-])cc1)c1c(O)ccc2ccccc12 (stereo unspecified) | – | – | – | -31.9 | – | –
Cc1cccn2c(=O)nc(SCC(=O)c3ccccc3)nc12 | – | – | – | -57 | – | –
Cc1cc(C)cc(C(=O)N(CCc2ccccc2)C2CC3CCC(C2)N3C)c1 (stereo unspecified) | – | – | – | -31 | – | –
COc1ccc(C)cc1C(C)NC(=O)CC1Sc2ccccc2NC1=O (stereo unspecified) | · | · | · | · | – | ·
O=C(CSc1nccn1-c1cccc(C(F)(F)F)c1)Nc1cccc(F)c1 | · | · | · | · | – | ·
SMILES | TRHR PAM | D1 ag | D1 potentiator | D1 antagonist | LDHA inh | TRHR ag
COc1cc2ccccc2cc1C(=O)OCC(=O)NC1CCS(=O)(=O)C1 (stereo unspecified) | – | – | – | -33 | – | –
O=C(c1ccccc1)N1CCN(C(=O)c2n[nH]c(=O)c3ccccc23)CC1 | · | · | · | · | – | ·
O=C(COC(=O)c1ccc2ccccc2n1)c1ccc(Cl)cc1 | · | · | · | · | – | ·
Cc1ccccc1CCNC(=O)C1CCCN(c2cnccn2)C1 (stereo unspecified) | – | – | – | – | – | –
Cc1ccc(S(=O)(=O)N/N=C/c2ccc(OC3CSC3)cc2)cc1 | – | 61 | – | – | – | –
CC(C)C(NC(=O)c1ccc(S(=O)(=O)N(C)C)cc1)c1ccc2c(c1)OCCO2 (stereo unspecified) | · | · | · | · | – | ·
O=C(Cn1ccc2ccccc21)Nc1ccc2c(c1)OCO2 | – | – | – | – | -36! | –
Cc1ccsc1/C=N/NC(=O)CNC(=O)c1ccccc1 | – | – | – | -47.2 | – | –
N#Cc1nc(-c2ccco2)oc1N1CCCC1 | – | – | – | – | – | –
CN(C)C(=O)N1CCC(C(=O)NCc2ccc(F)cc2)CC1 | – | – | – | – | – | –
O[C@@H](c1cc(C(F)(F)F)nc2c(C(F)(F)F)cccc12)[C@H]1CCCCN1 | – | 44 | – | – | – | –
Cc1ccc(-c2[nH]c3cc(C(=O)NCCCn4ccnc4)ccc3c(=O)c2O)cc1 | – | – | – | -57 | – | –
CSc1ccc(C(C)NC(=O)c2ccc(F)cc2F)cc1 (stereo unspecified) | · | · | · | · | – | ·
CCCCC(CC)CN=C(N)NC(N)=NCCCCCCN=C(N)NC(N)=NCC(CC)CCCC (stereo unspecified) | – | – | – | -75 | – | –
Cc1ccc(S(=O)(=O)N2CCN(C(=O)COC(=O)/C=C/c3ccc(F)cc3)CC2)c(C)c1 | – | – | – | -38 | – | –
CCc1cccc2c1N(C(=O)CCc1ncc(-c3c(F)cccc3F)o1)CC2 | · | · | · | · | – | ·
COc1ccc(C(=O)COC(=O)CCn2c(C)csc2=O)c(OC)c1 | · | · | · | · | – | ·
CCC(C)NCCOc1ccc(C(C)(C)c2ccccc2)cc1 (stereo unspecified) | – | 72 | – | – | – | –
CCOC(=O)N1CCN(S(=O)(=O)c2ccc(OC)c(Cl)c2)CC1 | – | – | – | -31 | – | –
CCCNC(=O)c1cc(-c2ccccc2OC(C)C)nc2ccccc12 | · | · | · | · | – | ·
CN(c1ccc(C(=O)NCCSCc2ccc(Cl)cc2)cc1)S(=O)(=O)c1ccccc1 | – | 38.8 | – | – | – | –
O=C(OCc1ccccc1)N1CCC2CC1c1cc(N3CCNCC3)ccc12 (stereo unspecified) | · | · | · | · | -31 | ·
